In the supplement of paper PMC7156485:
± gives the standard deviation of the averaged measurements.

How the values were obtained:
Settings in all cases: concentration: 10 µM; 24 h
HCC1569 [1] = assay: cell number relative to DMSO (% of DMSO); higher = more cells (less growth inhibition / toxicity)
How it was run: (§1)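 H1.0 nuclear intensity or cell number is expressed as percent of the plate control, with the median of replicates taken. HCC1569 and TDF cells were treated with compounds at 10 µM for 24 h at 37 °C, in triplicate, then fixed and immunostained for H1.0 with DAPI as a nuclear stain. HCC1569 values were smoothed to correct for positional effects.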

TDF [2] = assay: as above
How it was run: as §1

TDF [3] = assay: H1.0 immunofluorescence intensity relative to DMSO (% of DMSO); higher = stronger H1.0 induction, active = 120 or more
How it was run: as §1

HCC1569 [4] = assay: H1.0 immunofluorescence intensity relative to DMSO (% of DMSO); higher = stronger H1.0 induction, active = 140 or more
How it was run: as §1
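Wherever H1.0 immunofluorescence intensity relative to DMSO is given: TDF is a line of transformed human dermal fibroblasts of mesenchymal origin.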
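Wherever cell number relative to DMSO is given: TDF denotes transformed human dermal fibroblasts of mesenchymal origin.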

SMILES: Cc1c(CC(C)(C)C(=O)O)n(Cc2ccc(Cl)cc2)c2ccc(F)cc12
- cell number (HCC1569 [1]): 107
- cell number (TDF [2]): 86.5
- H1.0 immunofluorescence intensity (TDF [3]): 105 (inactive)
- H1.0 immunofluorescence intensity (HCC1569 [4]): 99.6 (inactive)

SMILES: CN1CCN(C2Cc3ccccc3Sc3ccc(Cl)cc32)CC1.O=C(O)C=CC(=O)O (stereo unspecified)
- cell number (HCC1569 [1]): 82
- cell number (TDF [2]): 104
- H1.0 immunofluorescence intensity (TDF [3]): 105 (inactive)
- H1.0 immunofluorescence intensity (HCC1569 [4]): 145 (active)

SMILES: Cl.Cl.c1cnc(N2CCN(Cc3ccc4c(c3)OCO4)CC2)nc1 [Piribedil.2HCl]
- cell number (HCC1569 [1]): 100
- cell number (TDF [2]): 98.2
- H1.0 immunofluorescence intensity (TDF [3]): 92 (inactive)
- H1.0 immunofluorescence intensity (HCC1569 [4]): 107 (inactive)

SMILES: CN(C)CCC(c1ccc(Cl)cc1)c1ccccn1.O=C(O)C=CC(=O)O (single isomer, unassigned; (+)) [(+)-Chlorpheniramine maleate]
- cell number (HCC1569 [1]): 104
- cell number (TDF [2]): 104
- H1.0 immunofluorescence intensity (TDF [3]): 99.2 (inactive)
- H1.0 immunofluorescence intensity (HCC1569 [4]): 88.5 (inactive)

SMILES: COc1ccc(C2OCC3C(c4ccc(OC)c(OC)c4)OCC23)cc1OC (stereo unspecified) [Eudesmine]
- cell number (HCC1569 [1]): 102
- cell number (TDF [2]): 104
- H1.0 immunofluorescence intensity (TDF [3]): 97.6 (inactive)
- H1.0 immunofluorescence intensity (HCC1569 [4]): 107 (inactive)

SMILES: N[C@@H](Cc1c[nH]c2ccccc12)C(=O)O [L-Tryptophan]
- cell number (HCC1569 [1]): 101
- cell number (TDF [2]): 103
- H1.0 immunofluorescence intensity (TDF [3]): 96.6 (inactive)
- H1.0 immunofluorescence intensity (HCC1569 [4]): 108 (inactive)

SMILES: CCC1(O)CC2CN(CCc3c([nH]c4ccccc34)C(C(=O)OC)(c3cc4c(cc3OC)N(C=O)C3C(O)(C(=O)OC)C(OC(C)=O)C5(CC)C=CCN6CCC43C65)C2)C1.O=S(=O)(O)O (stereo unspecified) [Vincristine sulfate]
- cell number (HCC1569 [1]): 57.3 ± 1
- cell number (TDF [2]): 9.46 ± 1.6
- H1.0 immunofluorescence intensity (TDF [3]): 167 (active)
- H1.0 immunofluorescence intensity (HCC1569 [4]): 151 (active)

SMILES: CC(=O)NCCc1c[nH]c2ccc(O)cc12 [N-Acetyl-5-hydroxytryptamine]
- cell number (HCC1569 [1]): 101
- cell number (TDF [2]): 101
- H1.0 immunofluorescence intensity (TDF [3]): 93.3 (inactive)
- H1.0 immunofluorescence intensity (HCC1569 [4]): 87.2 (inactive)

SMILES: O=c1[nH]c2cc(Cl)ccc2c(O)c1-c1cccc(Oc2ccccc2)c1
- cell number (HCC1569 [1]): 108
- cell number (TDF [2]): 94.2
- H1.0 immunofluorescence intensity (TDF [3]): 91.7 (inactive)
- H1.0 immunofluorescence intensity (HCC1569 [4]): 88.2 (inactive)

SMILES: Cc1ccccc1/N=N/c1ccc(NC(=O)c2ccnn2C)c(C)c1
- cell number (HCC1569 [1]): 94.6
- cell number (TDF [2]): 98.7
- H1.0 immunofluorescence intensity (TDF [3]): 98.5 (inactive)
- H1.0 immunofluorescence intensity (HCC1569 [4]): 110 (inactive)

SMILES: COC1(C2=NCCN2)COc2ccccc2O1.Cl (stereo unspecified)
- cell number (HCC1569 [1]): 104
- cell number (TDF [2]): 108
- H1.0 immunofluorescence intensity (TDF [3]): 89.4 (inactive)
- H1.0 immunofluorescence intensity (HCC1569 [4]): 102 (inactive)

SMILES: O=c1c(O)c(-c2ccc(O)cc2O)oc2cc(O)cc(O)c12 [Morin]
- cell number (HCC1569 [1]): 99.7
- cell number (TDF [2]): 94
- H1.0 immunofluorescence intensity (TDF [3]): 89.4 (inactive)
- H1.0 immunofluorescence intensity (HCC1569 [4]): 98.5 (inactive)

SMILES: COc1ccccc1Oc1c(NS(=O)(=O)c2ccc(C(C)(C)C)cc2)nc(-c2ncccn2)nc1OCCO [Bosentan]
- cell number (HCC1569 [1]): 99.5
- cell number (TDF [2]): 98.2
- H1.0 immunofluorescence intensity (TDF [3]): 98.9 (inactive)
- H1.0 immunofluorescence intensity (HCC1569 [4]): 107 (inactive)

SMILES: c1ccc(-c2[nH]ncc2-c2ccnc3ccccc23)nc1 [TGF-b RI Kinase Inhibitor]
- cell number (HCC1569 [1]): 102
- cell number (TDF [2]): 103
- H1.0 immunofluorescence intensity (TDF [3]): 91 (inactive)
- H1.0 immunofluorescence intensity (HCC1569 [4]): 110 (inactive)
